# Assay results as given in the supplement of paper PMC6555819.
# How the values were obtained:
# Assay in all cases: PBM binding z-score (relative to random genomic background probes); higher = stronger binding; sequences stand for … in GC…GCGATTGACAGCGTAGAATGAAGG
# [1] = test system: RARb homodimer (NR concentration 270 nM)
# Method in brief: (§1)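 The probes on custom Agilent 4×180K protein-binding microarrays were double-stranded, with 34-nt variable regions bearing direct-repeat seeds, single-nucleotide variants, half-site ablations and random human genomic background sequences. Incubation lasted 1 h with ligand-free nuclear receptor dimers in PBS pH 7.4, 2% milk, 0.02% Triton X-100, 1 mM DTT, 0.2 mg/mL BSA and 0.4 mg/ml salmon testes DNA. Antibodies against each partner (one per run) detected bound dimers, and fluorescence scans were regression-normalized. Binding z-scores take the random background probes as reference.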
# [2] = test system: RARg:RXRa (NR concentration 270 nM, RXRa partner concentration 90 nM)
# Method in brief: as §1
# [3] = test system: RARg homodimer (NR concentration 270 nM)
# Method in brief: as §1
# [4] = test system: RXRa DBDmut IVT, anti-RXR (DBD mutation: RXRa K156A/R161A, NR concentration 90 nM)
# Method in brief: as §1
# [5] = test system: RXRa homodimer (NR concentration 180 nM)
# Method in brief: as §1
# [6] = test system: THRa:RXRa (NR concentration 90 nM, RXRa partner concentration 90 nM)
# Method in brief: as §1
# [7] = test system: THRa homodimer (NR concentration 90 nM)
# Method in brief: as §1
# [8] = test system: VDR homodimer (NR concentration 270 nM)
# Method in brief: as §1
Sequence,PBM binding z-score [1],PBM binding z-score [2],PBM binding z-score [3],PBM binding z-score [4],PBM binding z-score [5],PBM binding z-score [6],PBM binding z-score [7],PBM binding z-score [8]
ATATGTAGGTTACATCCGGGGCATTCAGGCTATG,1.23,1.76,1.3,0.51,1.12,1.83,0.704,0.977
GATACAGGGTCAAGGCCAAAGTACGCGTATTGAT,3.82,5.66,5.29,2.45,6.07,3.76,1.43,2.52
TCAGACAGGTTAAGGTAACTCAGGTACGCAGTCG,1.33,1.22,1.08,1.43,1.57,3.11,2.5,0.557
ACAGACAGGTGATGAAGGTAAGTCAGGCTATCAT,0.406,0.153,0.428,-0.263,0.248,0.617,-0.25,-0.186
GCTAGATGGTCAGTAAAAGGTCACACACCGGTCG,5.31,5.52,4.87,0.182,5.18,3.69,1.89,1.57
ATATGTATGTTAGCTGGGGTCATTCAGACTAGGC,3.35,3.62,2.31,2.11,5.39,4.27,2.96,4.67
CGAACTAGATCATCCAGGACAGTGAATACATTGA,0.254,0.0804,0.347,0.701,-0.151,1.13,1.14,0.494
